# HT1080 IDH1KD tx – qHTS for induction of synthetic lethality in tumor cells producing 2HG: qHTS for the HT-1080-IDH1KD cell line; HT-1080 IDH1 knockdown viability, ATP luminescence, 48 h; Potency, µM (doses to about 46.1 µM), inactives show at the top dose activity, negative = toxicity, most hits filed as cytotoxic; actives 2% (n = 360,000);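 also: 0% = DMSO wells and -100% = cell-free medium wells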
#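 % activity derives from luminescence (CellTiter-Glo), normalised to DMSO and no-cell wells. HT-1080-IDH1KD cells, 750/well, had 48 h compound exposure at 37 °C.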
# MCF10A rereplic – A quantitative high throughput screen for small molecules that induce DNA re-replication in MCF 10a normal breast cells; MCF 10A DNA re-replication, Hoechst nuclear intensity, 48 h; Potency, µM (highest dose often 46.1 µM), for the others: at the top dose activity, positive = re-replication, usual class: activators; actives 2.9% (n = 350,000); AID 624296, 2012; also: % of control where 0% means no effect; nearly all actives have a fitted effect of over 50% in size
# HT1080NT lethal – qHTS for induction of synthetic lethality in tumor cells producing 2HG: qHTS for the HT-1080-NT fibrosarcoma cell line. HT-1080-NT fibrosarcoma viability, CellTiter-Glo ATP luminescence, 48 h. Potency, µM (series often up to 46.1 µM), without a hit: top-dose activity, negative = less viability, hits mostly cytotoxic. actives 1.6% (n = 360,000). AID 686970, 2013;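 also: NT is the 2HG producing partner of a matched IDH1 knockdown line; 0% = DMSO-treated cells and -100% = media-only wells without cells; nearly all actives have a fitted effect of over 55% in size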
#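 750 cells/well, RPMI + 5% FBS; 2 h settle, compound pin-transfer, 48 h at 37 degrees C. CellTiter-Glo 10 min RT, luminescence. Normalized to DMSO and media-only wells.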
# SW480 rerep – A quantitative high throughput screen for small molecules that induce DNA re-replication in SW480 colon adenocarcinoma cells; SW480 DNA re-replication, Hoechst DNA content imaging, 48 h; Potency, µM (doses to about 46.1 µM), without a hit: top-dose re-replication activation, hits mostly activators; actives 1.8% (n = 340,000); AID 624297, 2012; also: % of control where 0% means no effect; nearly all actives have a fitted effect of over 55% in size
#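 Treated cells incubate 48 hr (37 C, 5% CO2), are stained 40 min with Hoechst, and nuclear fluorescence is enumerated; a rise in nuclei with high DNA signal marks re-replication.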
# KB-V1 MDR tox – qHTS assay for MDR1-selective chemotherapeutics: Primary screen using the drug-selected MDR subline cells KB-V1. KB-V1 MDR cells viability, CellTiter-Glo, 72 h. Potency, µM (top dose mostly 46.1 µM), most hits filed as cytotoxic. actives 3.4% (n = 400,000). AID 1347076, 2019; also: % is scaled to controls: 0 for no effect and ±100 for the full control effect; nearly all actives have a fitted effect of over 60% in size
#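 Potencies derive from concentration-effect curves fitted to normalized luminescence (CellTiter-Glo) of KB-V1 cells treated for 72 h at 37 degrees C in phenol-red-free DMEM containing 10% FBS.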
# KB-3-1 cytotox – qHTS assay for MDR1-selective chemotherapeutics: Primary screen using the parental adenocarcinoma cell KB-3-1. actives 1.4% (n = 400,000). KB-3-1 viability, CellTiter-Glo ATP luminescence, 72 h. Potency, µM (doses to about 46.1 µM), most hits filed as cytotoxic; also: % is scaled to controls: 0 for no effect and ±100 for the full control effect; nearly all actives have a fitted effect of over 60% in size
#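 Cytotoxicity measured as CellTiter-Glo luminescence after 72 h at 37 C. Compound titrations were pinned onto drug-naive KB-3-1 parental adenocarcinoma cells grown in DMEM with 10% FBS, and normalized data fitted to concentration-response curves.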
# Starred values were filed as active, the others as inactive; i = inactive; ? = inconclusive; / = not tested or not shown; ! = not confirmed by another sample; [ ] = dose if it differs, or a comment. Sampled rows, rich in hits. Any-hit rate of the full collection: about 7.9%. Calls follow the shape of the dose curve; as a rule, active = well fitted curve in the direction sought with a large enough effect; inconclusive = small, poorly fitted or top-dose-only effect, or another doubt; inactive = no such curve, though single readings can be large; an effect the other way counts as inactive or inconclusive. Potency is read from the fitted curve at half-maximal effect.
SMILES,HT1080 IDH1KD tx,MCF10A rereplic,HT1080NT lethal,SW480 rerep,KB-V1 MDR tox,KB-3-1 cytotox
COc1cc(S(=O)(=O)n2c(C)nc3ccccc32)ccc1F,?,28.5%,?,?,i,?
CCN(Cc1ccccc1)C(=O)c1ccccc1C,1.6%,7.9%,6.4%,-4.6%,?,i
Cc1cc(N2CCN(C)CC2)nc2ccc(NC(=S)NCCN3CCc4ccccc4C3)cc12,-26.1%,?,-10.6%,?,i,i
CCOC(=O)N1CCN(C(=O)c2ccc(N(Cc3ccc(C)cc3)S(C)(=O)=O)cc2)CC1,1.0%,-2.8%,2.5%,6.9%,18.4µM*,i
Fc1ccc(C2CC(c3cccs3)=NN2C(=S)Nc2ccccc2)cc1 (stereo unspecified),-3.5%,4.7%,6.9%,-113.8%,20.6µM*,i
COC(=O)[C@]1(Cc2ccccc2)N[C@H](CN(C)C(=O)c2ccc(F)cc2)[C@@H]2C(=O)N(Cc3ccccc3)C(=O)[C@@H]21,1.6%,-9.0%,2.7%,-0.9%,i,i
O=C(CCc1ccccc1)NC(NC(=S)Nc1ccc(Cl)cc1)C(Cl)(Cl)Cl (stereo unspecified),?,6.8%,?,?,i,18.4µM*
COc1ccc(NC(=O)CC2SC(=Nc3ccccc3)NC2=O)cc1 (stereo unspecified),-1.6%,7.2%,-3.2%,1.5%,i,i
O=C(NC(=S)N1CCN(c2ccc([N+](=O)[O-])cc2Cl)CC1)c1ccco1,-0.3%,-2.3%,5.2%,22.2%,20.6µM*,i
Cc1ccc(OCCCCN2CCCCC2)cc1,2.9%,0.9%,0.9%,-7.3%,i,i
Cc1cc(OC(C)C)nc(NCc2ccccc2)n1,?,?,?,?,i,11.6µM*
COc1ccc(C)cc1NC(=O)c1cnc2scc(C)n2c1=O,-2.2%,23.1µM*,3.2%,?,i,i
CCn1nnc(-c2ccccc2NC(=O)C(F)(F)F)n1,-5.1%,-5.1%,11.6%,-2.9%,i,i
COC(=O)C(C)N1C(=O)S/C(=C/c2cc(C)n(C(C)C)c2C)C1=O (stereo unspecified),-4.0%,27.1%,1.3%,19.4%,4.11µM*,?
COc1ccc(Cc2nnc(NC(=O)Nc3ccccc3OC)s2)cc1,-7.5%,?,-28.2%,21.5%,i,?
CS(=O)(=O)N(CC(=O)NC1CCCC1)Cc1ccc(Cl)cc1,-0.5%,1.6%,8.0%,-4.5%,14.6µM*,i
C#CCn1c(S(=O)(=O)Cc2ccc(F)cc2)nc(-c2ccccc2)c1-c1ccccc1,1.41µM*,?,?,?,5.17µM*,16.4µM*
COc1ccc(Cn2c(=O)[nH]c3cc(C(=O)N4CCN(c5ccccc5F)CC4)ccc3c2=O)cc1,-5.4%,27.7%,5.4%,-2.0%,i,i
COc1ccc(N2C(=O)c3ccc(C(=O)OC(C)C)cc3C2=O)cc1,0.4%,?,-23.4%,?,i,18.4µM*
O=C(Nc1cccc(O)c1)c1ccc(C(F)(F)F)cc1,-2.4%,3.1%,-20.4%,-147.5%,i,i
COc1ccc([N+](=O)[O-])cc1NC(=O)C(C)Sc1ccc(C)cc1 (stereo unspecified),8.1%,11.1%,11.0%,6.4%,i,?
Cc1ccc(C(c2nnnn2C(C)(C)C)N(Cc2ccco2)Cc2cccs2)cc1 (stereo unspecified),-14.7%,21.2%,-6.6%,18.7%,?,16.4µM*
CC(C)C[C@@H](CO)N(Cc1ccccc1)S(=O)(=O)N(Cc1ccccc1)[C@@H](CO)CC(C)C,?,?,?,0.0%,?,23.1µM*!
O=C(NC1CCCC1)c1cnn2c(C(F)(F)F)cc(-c3ccc4c(c3)OCO4)nc12,10.2%,10.6%,3.5%,1.2%,?,i
CC(C)N(Cc1cnn(C)c1)Cc1nc(Cc2ccccc2Cl)no1,-2.9%,3.4%,0.0%,-6.9%,i,i
SMILES,HT1080 IDH1KD tx,MCF10A rereplic,HT1080NT lethal,SW480 rerep,KB-V1 MDR tox,KB-3-1 cytotox
O=C(/C=C\c1cn(-c2ccccc2)nc1-c1ccc2c(c1)OCCO2)N1CCOCC1,-13.6%,18.4µM*,-12.6%,-69.7%,?,i
CCOc1c(Cl)cc(CNc2ccc(S(N)(=O)=O)cc2)cc1OC,-10.9%,-2.0%,-0.4%,7.7%,i,i
O=c1[nH]nc(SCCS(=O)(=O)c2ccc(F)cc2)n1-c1ccc2c(c1)OCCO2,?,?,-16.5%,?,i,i
CCOc1ccc(C2Nc3cccc4cccc(c34)N2)cc1OC,-1.7%,-3.6%,-15.6%,-6.6%[9.22 µM],i,i
C=COCCCNc1ncnc2sc(-c3ccccc3)cc12,-18.3%,?,-7.6%,13.1%,i,i
COc1cccc(NC(=O)CN(C)C(=O)Cc2ccc3c(c2)OCCO3)c1,19.7%,0.2%,3.9%,3.0%,?,i
O=C1/C(=C\c2ccco2)CCC/C1=C\c1ccco1,-5.5%,20.6µM*,8.7%,?,i,i
O=C(N/N=C/c1ccc[nH]1)c1cc(-c2cccs2)nc2ccccc12,?,10.9%,?,9.9%,?,?
Cc1noc(C)c1C(=O)N1CCN(C(=O)c2sc3cc(Cl)ccc3c2Cl)CC1,-2.5%,-3.3%,-5.3%,0.4%,23.1µM*,i
Cc1ccc(-c2c[n+](CC(=O)N3c4ccccc4Sc4ccccc43)c3n2CCC3)cc1,?,1.3%,?,0.7%,i,?
Cc1cccc(-n2nc(C)c(C(=O)N3CCN(c4ccccc4)CC3)c2-n2cccc2)c1,/,/,/,/,i,i
CC1COc2ccccc2N1S(=O)(=O)c1ccc(Cl)cc1 (stereo unspecified),-25.1%,20.6µM*,-13.0%,?,i,i
Cc1ccccc1N/N=C/c1c(C)nc2ccccn12,-13.4%,16.4µM*,-10.2%,14.2%,i,i
CC(=O)OC1c2c(ccc3ccc(=O)oc23)OC(C)(C)C1OC(=O)CC(C)C (stereo unspecified),-4.0%,4.4%,-6.3%,-6.8%,11.6µM*,i
S=C(NC1CCCCC1)N1CCc2[nH]c3ccccc3c2C1,11.6%,9.6%,0.0%,-2.1%,i,i
Cc1sc2ncnc(NCc3ccco3)c2c1C,-3.8%,-2.8%,-1.2%,0.6%,2.59µM*,6.51µM*
COc1ccccc1N(C)S(=O)(=O)c1ccc(C(=O)Nc2ccc3nc(C)sc3c2)cc1,-27.0%,?,-12.2%,/,23.1µM*,?
COc1ccc(-c2noc(CCCC(=O)N3CCN(c4cc(C)ccc4C)CC3)n2)cc1,-1.2%,13µM*,-5.2%,-1.7%,i,i

# Screens from PubChem BioAssay.
